Assay outcomes (PubChem)
An excerpt weighted towards active compounds, which were near 7.9% of everything screened.
HCMV antiviral – qHTS Assay for inhibitors of the human cytomegalovirus (HCMV) | HFF cells, HCMV-luciferase reporter, 72 h; hits give low values | activity change, negative = inhibition, % at 57.5 µM | 410,000 tested, 4.5% active | AID 1259415, 2018; in the data active = activity change below about -60%; inconclusive = no clear call, values can overlap the other calls; inactive = above about -39%
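Inhibition of viral replication was scored as loss of reporter luminescence in HFFs infected with HCMV-luciferase (MOI 1 PFU/cell) for 72 h; compounds tested at 2 doses, normalized to buffer and Salinomycin controls.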
FMDV inh – High Throughput Screening for Foot and Mouth Disease Virus Antivirals; 410,000 tested, 1.2% active; FMDV antiviral cell-based qHTS; Potency, µM (doses to about 57.9 µM), actives largely listed as inhibitors; calls by dose curve; tested in HEK293T cells; note: read-out not given here; nearly all actives have a fitted effect of over 45% in size
HCV inh – qHTS Assay for Inhibitors of Hepatitis C Virus (HCV). Huh7.5.1 HCVcc-Cre infection, luciferase reporter, 44 h. Potency, µM (titrated, usually from 41.8 µM), actives largely listed as inhibitors. 340,000 tested, 3.4% active
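After 44 h co-culture of compound, cells and HCVcc-Cre (~0.5 moi), substrate is added for 15 min at room temperature and luciferase measured over 15 sec. Cells were seeded at 1,000/well and pre-cultured 4 h.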
MARV entry inh – qHTS for inhibitors of binding or entry into cells for Marburg Virus. Marburg virus pseudotyped entry inhibition, cell reporter. 300,000 tested, 1.8% active. Potency, µM (highest dose often 37.8 µM), most hits filed as inhibitors. AID 540276, 2011; calls by dose curve; tested in HEK293 cells
LASV entry inh – qHTS for Inhibitors of binding or entry into cells for Lassa Virus. 300,000 tested, 1.2% active. Lassa virus pseudotype entry inhibition, cell reporter. Potency, µM (top dose mostly 37.9 µM), usual class: inhibitors; calls by dose curve; tested in HEK293 cells; note: nearly all actives have a fitted effect of over 50% in size
HCV inh confirm – qHTS Assay for Inhibitors of Hepatitis C Virus (HCV): Confirmation Assay for Cherry-picked Compounds. shares compounds with HCV inh. 640 tested, 78% active. HCVcc-Cre infectious virus cell assay, luciferase, inhibition. Potency, µM (doses to about 41.8 µM), hits mostly inhibitors; note: nearly all actives have a fitted effect of over 80% in size
HCV host tox – qHTS Assay for Inhibitors of Hepatitis C Virus (HCV): Cytotoxicity Counterscreen for Cherry-picked Compounds | Potency, µM (titrated, usually from 41.8 µM), usual class: inhibitors | shares compounds with HCV inh | AID 720576, 2013 | 640 tested, 22% active | HCV host cell line cytotoxicity counterscreen;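 note: 44 h compound exposure; nearly all actives have a fitted effect of over 55% in size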
Each line names hits and unclear results; the compound was inactive in the other large screens (follow-up assays come after a bar, where shown); ! = repeats disagree. Unless noted, calls come from the whole dose curve; as a rule, active = well fitted curve in the direction sought with a large enough effect; inconclusive = small, poorly fitted or top-dose-only effect, or another doubt; inactive = no such curve, though single readings can be large; an effect the other way counts as inactive or inconclusive.

COc1ccccc1C(=O)COC(=O)Cn1nc(C)c([N+](=O)[O-])c1C	none
NC(N)=NC(N)=NCCc1ccccc1	HCMV antiviral -81.9, HCV inh 3.16µM! | HCV inh confirm 2.8µM | HCV host tox inconclusive
CSc1cnn(CCC#N)c(=O)n1	none (no result: HCV inh, MARV entry inh, LASV entry inh)
COc1ccc(N(C(=O)c2ccco2)C(C(=O)NC2CCCC2)c2cccs2)cc1OC (stereo unspecified)	none
CN(Cc1ccco1)c1ncnc2ccc(-c3cccc(NS(C)(=O)=O)c3)cc12	none (no result: HCMV antiviral, HCV inh, MARV entry inh, LASV entry inh)
COc1cc2c(cc1NC(=O)C(Cl)Cl)-c1ccc(NC(=O)C(Cl)Cl)cc1C2	HCMV antiviral -67.8, HCV inh inconclusive, MARV entry inh inconclusive, LASV entry inh inconclusive | HCV inh confirm 17.7µM | HCV host tox inconclusive
COc1ccc([N+](=O)[O-])cc1NC(=O)C(C)Sc1nc(C)c(C)c(C)n1 (stereo unspecified)	HCV inh 5.62µM | HCV inh confirm 12.5µM | HCV host tox inactive
Cc1cc(=O)[nH]c(N/N=C/C2=C(N3CCOCC3)C(=C\c3ccc(Cl)cc3)/CC2)n1	FMDV inh inconclusive, HCV inh inconclusive, MARV entry inh inconclusive
O=C(c1ccccc1)N1CCC(c2nc(-c3ccc(S(=O)(=O)NCC4CCCO4)cc3)no2)CC1 (stereo unspecified)	HCMV antiviral -89.5, HCV inh 2.82µM, MARV entry inh inconclusive (no result: FMDV inh) | HCV inh confirm 3.53µM | HCV host tox 8.87µM
O=C(Cc1ccc(Cl)cc1Cl)Nc1ccncc1Cl	HCMV antiviral -90.2, FMDV inh inconclusive, HCV inh 7.94µM (no result: MARV entry inh, LASV entry inh) | HCV inh confirm 7.05µM | HCV host tox 9.95µM
COc1ccc(NC(=O)Cc2ccccc2)cn1	LASV entry inh inconclusive
COc1ccc([N+](=O)[O-])cc1NC(=O)CSc1nc(C)c(C)c(C)n1	none
COc1ccc(NC(=O)/C(Cl)=C(/Cl)S(=O)Cc2ccccc2)cn1 (stereo unspecified)	HCMV antiviral -100.4, FMDV inh 6.31µM, HCV inh 0.794µM, MARV entry inh inconclusive, LASV entry inh 1.58µM | HCV inh confirm 6.28µM | HCV host tox 6.28µM
COc1ccccc1CC(=O)Nc1cc2oc3ccccc3c2cc1OC	HCV inh 3.98µM, MARV entry inh inconclusive (no result: FMDV inh) | HCV inh confirm 12.5µM | HCV host tox inactive
CN(CC(=O)Nc1ccccc1C(F)(F)F)C(=O)c1cc(-c2cccs2)nn1-c1ccccc1	HCV inh inconclusive
CCn1c(=O)c2c(nc3n2CCCN3CCc2ccc(OC)c(OC)c2)n(C)c1=O	FMDV inh inconclusive
COc1ccccc1N(C(=O)c1ccco1)C(C(=O)NC1CCCC1)c1cccs1 (stereo unspecified)	none
CCc1ccc2c(c1)NC(c1ccc(C)cc1)=NC(c1cccs1)=N2	MARV entry inh inconclusive (no result: HCV inh)
COc1cc(NC(=O)c2ccc3c(c2)OCO3)ccc1NC(=O)c1ccco1	HCV inh inconclusive | HCV inh confirm inconclusive | HCV host tox inactive
COCC(C)NC(=S)NC(=O)c1cc(S(=O)(=O)N2CCOCC2)ccc1C (stereo unspecified)	HCMV antiviral inconclusive
Cc1ccc2c(c1)[C@H]1[C@H](CO2)[C@H](c2ccccc2)[C@]2(C)C(=O)N(Cc3ccc(F)cc3)CC(=O)N12	FMDV inh inconclusive, HCV inh inconclusive (no result: MARV entry inh, LASV entry inh) | HCV inh confirm inconclusive | HCV host tox inactive
S=C(NCCCN1CCOCC1)N1CCN(c2nc(-c3ccc(Cl)cc3)cs2)CC1	HCMV antiviral -90.9, FMDV inh 12.6µM, HCV inh 3.16µM, MARV entry inh inconclusive, LASV entry inh 16.4µM | HCV inh confirm 7.05µM | HCV host tox 28µM
COc1ccc(CNN2CCCCC2C(=O)Nc2ccc(OC)c(OCC(C)C)c2)cc1OC (stereo unspecified)	none (no result: MARV entry inh, LASV entry inh)
COC(=O)c1cn(C(=O)OC)c2ccccc12	HCV inh 5.62µM, MARV entry inh inconclusive | HCV inh confirm inconclusive | HCV host tox inactive
CCn1c(SCC(=O)c2ccccc2)nc2c(c1=O)SC(C)C2 (stereo unspecified)	HCV inh inconclusive, LASV entry inh inconclusive | HCV inh confirm inconclusive | HCV host tox inactive
O=C(CSc1nc2nn(-c3ccccc3)c(=O)c-2c2n1CCCCC2)Nc1ccccc1[N+](=O)[O-]	HCV inh inconclusive | HCV inh confirm 14.1µM | HCV host tox inactive
COC(=O)C1=C(c2ccc(-c3ccccc3)c(F)c2)C[C@@H]2CC[C@H]1N2C(=O)NCc1cccc2ccccc12	HCV inh inconclusive (no result: MARV entry inh, LASV entry inh) | HCV inh confirm 11.2µM | HCV host tox inactive
COc1cccc(C(C(=O)NC2CCCCC2)N(C(=O)Cc2cccs2)c2ccc(-n3cnnn3)c(OC)c2)c1 (stereo unspecified)	HCV inh inconclusive, MARV entry inh inconclusive, LASV entry inh inconclusive
O=C(O)C(CCc1ccccc1)N1C(=O)c2ccccc2C1=O (stereo unspecified)	HCV inh inconclusive, MARV entry inh inconclusive
CN1CCN(C(=O)C[C@@H]2C=C[C@H](NS(=O)(=O)c3cccc(F)c3)[C@@H](CO)O2)CC1	none (no result: HCV inh, MARV entry inh, LASV entry inh)
CCn1nccc1NC(=O)c1csc([C@@H]2C[C@H](O)[C@@H](CO)O2)n1	none (no result: HCV inh, MARV entry inh, LASV entry inh)
CSc1nc2nc(C)cc(-c3ccccc3)n2n1	HCV inh 7.94µM | HCV inh confirm inconclusive | HCV host tox inactive
CCc1nc2c(OCCn3cccc3)cccn2c1N(C)C(=O)c1cccs1	none (no result: HCV inh, MARV entry inh, LASV entry inh)
CCCn1c(NC(=O)c2cccc(S(=O)(=O)N3CCCC3)c2)nc2ccccc21	HCMV antiviral -96.9, FMDV inh 31.6µM, HCV inh 5.01µM, MARV entry inh 6.51µM, LASV entry inh inconclusive | HCV inh confirm 9.95µM | HCV host tox 8.87µM
COc1ccc(-c2cc(-c3ccccc3)c(C#N)c(SCC(=O)Nc3ncc(C)s3)n2)cc1	HCV inh 4.47µM, MARV entry inh inconclusive | HCV inh confirm 19.9µM | HCV host tox inactive
COc1ccccc1NC(=O)c1ccc(SCC(=O)NCc2ccccc2Cl)c([N+](=O)[O-])c1	HCV inh inconclusive | HCV inh confirm inconclusive | HCV host tox inactive
COc1ccc(NC(=O)C2CCCCN2N)cc1OCC(C)C (stereo unspecified)	HCV inh inconclusive (no result: FMDV inh) | HCV inh confirm inconclusive | HCV host tox inactive
CN(C(=O)COC(=O)C12CC3CC(CC(Cl)(C3)C1)C2)c1ccccc1	MARV entry inh inconclusive, LASV entry inh inconclusive
O=C(NC1CC1)C1=C[C@H](c2coc3ccccc3c2=O)C[C@H](OCc2ccc(CO)cc2)O1	none (no result: MARV entry inh, LASV entry inh)
Oc1ccccc1-c1nc(NCc2cccnc2)c2ccccc2n1	HCV inh 5.62µM (no result: MARV entry inh, LASV entry inh) | HCV inh confirm 12.5µM | HCV host tox inactive
Cc1nc2nc(C)n(CCN3CCOCC3)c(=O)c2c(-c2cccc([N+](=O)[O-])c2)c1C(=O)CCCCCCCCCCN1CCC(c2ccccc2)(c2ccccc2)CC1	HCMV antiviral -77.8, FMDV inh 25.1µM, HCV inh inconclusive, MARV entry inh 0.501µM, LASV entry inh inconclusive | HCV inh confirm 14.1µM | HCV host tox inconclusive
